mcGAS inh – cyclic GMP-AMP synthase inhibitors, mouse, primary biochemical chemiluminescence; Q8C6L5; recombinant cGAS, Kinase-Glo ATP depletion luminescence; inhibition, % at 12.5 µM; hit rate 0.15% among 160,000
Target sequence (Q8C6L5 whole entry, looked up): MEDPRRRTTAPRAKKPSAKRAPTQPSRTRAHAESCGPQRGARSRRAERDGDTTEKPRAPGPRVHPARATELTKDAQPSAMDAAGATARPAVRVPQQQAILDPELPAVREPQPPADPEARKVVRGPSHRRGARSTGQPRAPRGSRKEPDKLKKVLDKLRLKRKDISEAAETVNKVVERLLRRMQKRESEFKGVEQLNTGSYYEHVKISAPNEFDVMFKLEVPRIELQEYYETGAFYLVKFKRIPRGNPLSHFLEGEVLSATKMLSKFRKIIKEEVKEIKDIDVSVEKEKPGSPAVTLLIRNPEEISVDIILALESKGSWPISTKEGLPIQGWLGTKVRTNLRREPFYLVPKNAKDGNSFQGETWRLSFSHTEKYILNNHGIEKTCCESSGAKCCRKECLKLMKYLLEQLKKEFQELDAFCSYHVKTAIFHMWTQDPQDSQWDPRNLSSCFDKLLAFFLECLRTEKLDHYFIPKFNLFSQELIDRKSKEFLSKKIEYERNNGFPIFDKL
hcGAS inh – Primary biochemical luminescence assay for human cyclic GMP-AMP synthase inhibitors; Q8N884; recombinant h-cGAS, ATP depletion, Kinase-Glo luminescence; inhibition, % at 12.5 µM; hit rate 0.081% among 290,000; AID 1259398, 2018
NPYLR7 ag – agonists of mosquito NPYLR7 receptor, primary screen, cell-based, Aedes aegypti, calcium fluorescence, mosquito biting behavior; Aedes aegypti neuropeptide Y-like receptor 7 (NPYLR7); HEK293T NPYLR7/Galpha15, GCaMP6s calcium fluorescence; activation, % at 10 µM; hit rate 0.15% among 270,000; AID 1259423, 2018; in the data active means activation above about 40%
Large screens that a line does not name were inactive; ! = a repeat was not active. Sampled rows, rich in hits. Any-hit rate of the full collection: about 0.28%. Unless noted, no stated cut-off is given here; in the data, active means inhibition above about 40%; inactive means the rest.

CCN(CC)CCCC(C)NC(=O)c1cc(-c2ccc(OC)cc2)nc2cc(-c3ccc(Cl)cc3)nn12 (stereo unspecified)	none
NS(=O)(=O)c1ccc2[nH]c(=O)c3n[nH]c(=O)n3c2c1	none (no result: mcGAS inh)
CC(=O)CSc1sc2c(O)cc(=O)[nH]c2c1C#N	mcGAS inh 73
O=C(CN1CCOCC1)N1N=C(c2ccc(Br)cc2)CC1c1nc2ccccc2[nH]1 (stereo unspecified)	none
COc1ccc(N2C(=O)/C(=C\c3ccc[nH]3)N(C)C2=S)c([N+](=O)[O-])c1	NPYLR7 ag 46
CN1C(=CC(=O)C(F)(F)F)Sc2ccccc21	none
O=C(CCl)Nc1nc(-c2ccccc2Cl)cs1	mcGAS inh 60
O=C1c2c(O)ccc(O)c2C(=O)c2c(NCCNCCO)ccc(NCCNCCO)c21	mcGAS inh 76, hcGAS inh 42!
CC(C)(C)c1ccc(OCC(=O)ON=C(N)c2cccnc2)c(Br)c1	none
CC(C)=CC(=O)N1CCN(c2nccc(-c3ccc(Oc4ccccc4)cc3)n2)CC1	none
CCC(=O)N(c1nnc(SCc2nn3c(=O)cc(C)nc3s2)s1)C1CC1	none (no result: mcGAS inh)
O=C(N=Nc1c(O)[nH]c2ccc(Br)cc12)c1ccccc1O	none
O=C(NCCCn1ccnc1)c1ccc(SC(F)(F)F)cc1	none
O=C(OCc1cc2c(cc1Br)OCO2)c1cnccn1	hcGAS inh 69
COc1cc(C=C2C(=O)NC(=S)NC2=O)ccc1OCc1ccc(C(=O)O)cc1	none
CCCc1cc(NCCN2CCOCC2)n2nc3nc(C)cc(C)c3c2n1	none
CC(c1cccnc1)N(C)C(=O)Nc1ccc(OCCN2CCN(C)CC2)cc1 (stereo unspecified)	none (no result: mcGAS inh)
CC(=O)[C@@H]1SC(=N)C(C#N)[C@H]1c1cccs1 (stereo partly specified)	none
C=CCN1C(=O)C(Cc2ccc(OC)cc2)S/C1=N/N=C\c1cccs1 (stereo unspecified)	NPYLR7 ag 88
COCCN(Cc1cccc(OC)c1)CC(O)COc1ccc(OC)cc1 (stereo unspecified)	none
COc1ccccc1-c1cc(C(=O)NCCN2CCCCC2)nc2cc(-c3ccc(Cl)cc3)nn12	none
CC(=O)OCC(=O)C12OC3(CCCC3)OC1CC1C3CCC4=CC(=O)C=CC4(C)C3(F)C(O)CC12C (stereo unspecified)	none (no result: mcGAS inh)
N#C/C(=C\c1ccc(O)c(O)c1)C(=O)Nc1ccccc1	NPYLR7 ag 147
Cc1ccc(CN(Cc2nc3cc(C)ccc3o2)C(=O)C(C)Oc2ccccc2)cc1 (stereo unspecified)	none
O=C(CCC1CCCC1)Nc1nc(-c2ccccc2Cl)cs1	none (no result: mcGAS inh)
O=C(Nc1cccc(-c2nnco2)c1)C1CCCCC1	NPYLR7 ag 86 (no result: mcGAS inh)
C[N+]1=C(CC=Nc2ccccc2)SCC1	none (no result: mcGAS inh)
O=C1NC(=S)N(c2ccc3ccccc3c2)C(=O)/C1=C/c1ccc(-c2cccc(C(=O)O)c2)o1	mcGAS inh 81.0, hcGAS inh 56.3
O=c1[nH]c2cc(Cl)c(Br)cc2o1	mcGAS inh 42
C[n+]1ccc(C=CC(=O)c2ccc3c4c(cccc24)CC3)cc1	none
CC(C)Oc1ccccc1NC(=O)NC(CCO)C(C)C (stereo unspecified)	none (no result: mcGAS inh)
O=c1[nH]c2c(Cl)c(Cl)c(Cl)cc2o1	mcGAS inh 82, hcGAS inh 49
O=C1c2ccccc2-c2nn(CN3CCN(c4ccccc4)CC3)c3cccc1c23	NPYLR7 ag 88
O=C1NC(=S)SC1=Cc1c(F)cccc1F	hcGAS inh 41.6 (no result: mcGAS inh)
COc1ccc(S(=O)(=O)N2CCOCC2)cc1N1CCN(C(=O)CSc2ccccc2)CC1	none
O=c1c(-c2ccc(O)cc2)coc2cc(O)cc(O)c12	none
CC(C)Nc1ccc(NS(=O)(=O)NCc2ccccc2)cn1	NPYLR7 ag 63 (no result: mcGAS inh)
COc1ccc(N2CCN(c3nc(SC)ncc3CNCCc3cccc(OC)c3)CC2)cc1	none
COc1ccccc1C1CC(c2ccc(C)cc2)=NN1S(C)(=O)=O (stereo unspecified)	none
CN1C(=S)N(c2ccc3c(c2)CCC3)C(=O)/C1=C\c1ccncc1	NPYLR7 ag 41
Cc1csc(NC(=O)CNC(C)c2ccccc2Cl)n1 (stereo unspecified)	none
CCCCCOc1ccc(C(=O)NN(C)c2ccccc2)cc1OCCCCC	none
O=C(O)Cc1cc(I)c(Oc2ccc(O)c(I)c2)c(I)c1	none
Cc1cc([N+](=O)[O-])ccc1N1C(=O)/C(=C\c2ccncc2)N(C)C1=S	none
O=C(Nc1cccc(-c2cccc(-c3ccc4c(c3)OCCO4)n2)c1)C1CCCCC1	none
COc1ccc(-c2c(C)nn3c2ncc2c(=O)n(-c4n[nH]c(C)n4)ccc23)cc1	none (no result: mcGAS inh)
O=C(O)Cc1cc(I)c(Oc2cc(I)c(O)c(I)c2)c(I)c1	mcGAS inh 94, hcGAS inh 68 (no result: NPYLR7 ag)
Cc1ccccc1C1CCCN1C(=O)C(C)(C)NC(=O)c1cccs1 (stereo unspecified)	hcGAS inh 50.2 (no result: mcGAS inh)
COc1cc2c(cc1O)CC[C@@H]1[C@@H]2CC[C@]2(C)[C@@H](O)CC[C@@H]12	none
CC(C)c1cc(C2CCN(C(=O)COc3ccc4c(c3)OCO4)CC2)[nH]n1	none (no result: mcGAS inh)
N#Cc1c(SCc2ccccc2C(F)(F)F)sc2c(=O)[nH]c(=O)[nH]c12	none
COc1ccc(-c2coc3cc(O)ccc3c2=O)c(OC)c1O	none
COc1cc(OC)c(OC)cc1C=C1N=C(c2cccc(C)c2)OC1=O	none (no result: mcGAS inh)
Cc1oc(-c2ccccc2NS(=O)(=O)c2cccc(F)c2)nc1CNC(=O)CC(C)C	none (no result: mcGAS inh)
O=C1C=CC(=NC(=NS(=O)(=O)c2ccccc2)c2ccccc2)C=C1Cl	none
CCOC(=O)c1sc(NC(=O)c2cc(C)no2)nc1C	none
OC[C@H]1O[C@@H](n2cnc3c(NC4CCCC4)ncnc32)C(O)[C@H]1O (stereo partly specified)	none
O=C(NCc1cccc(C(F)(F)F)c1)C1COC2(CCCCC2)N1C(=O)c1cc(F)cc(F)c1 (stereo unspecified)	none
CCN1CC(=Cc2cc(C)n(C3CC3)c2C)C(=O)C(=Cc2cc(C)n(C3CC3)c2C)C1	NPYLR7 ag 48 (no result: mcGAS inh)
O=C1/C(=C/c2csnn2)CCOc2cc(Br)ccc21	mcGAS inh 53
N#Cc1c(N)oc(-c2cccs2)c1-c1cccs1	hcGAS inh 55 (no result: mcGAS inh)
CN(C)Cc1ccc2ccc3cccc4ccc1c2c34	hcGAS inh 83.7 (no result: mcGAS inh)
COCCOc1ccc(NS(=O)(=O)c2cn(C)c(Cl)n2)cn1	NPYLR7 ag 99 (no result: mcGAS inh)
Nc1nnc(-c2ccccc2)o1	none (no result: mcGAS inh)
NC(=O)c1cnc(Sc2ccc3[nH]c(=O)oc3c2)c(Cl)c1	none
COc1ccc(-c2csc(-c3nnn(-c4cccc(F)c4)c3C)n2)cc1OC	none
Cc1cc(O)c(CN2CCN(C)CC2)c2c1C(=O)/C(=C/c1cccs1)O2	NPYLR7 ag 49
COc1cccc(OC)c1OCCCOc1ccc([N+](=O)[O-])cc1	none (no result: mcGAS inh)
N[C@@H](Cc1cc(-c2ccc(Cl)cc2Cl)cc(CP(=O)(O)O)c1O)C(=O)O	hcGAS inh 53 (no result: mcGAS inh)
Cc1cc(C)cc(-c2nc3cc(C)ccn3c2NC(=O)CCl)c1	mcGAS inh 42
Cc1cccc(-n2nc(C(=O)N3CCN(C)CC3)c(=O)n(Cc3ccccc3C)c2=O)c1	none
CC1(C)Cc2ccccc2-c2nc(CN3CCCC3)[nH]c(=O)c21	none (no result: mcGAS inh)
